Test results: PMC5540273 (PLoS ONE, 2017)

system: T1, PIP5K2C
T1 construct: gene PIP4K2C
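Also: kd values determined as follow-up on hits from a single-replicate KINOMEscan panel screen.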

Structure (SMILES) | Kd [nM]
COc1cc(Nc2nccc(N3CCC(NC(=O)C4COc5ccccc5O4)C3)n2)cc(OC)c1OC (stereo not shown) [GSK1379761] | 670
CCS(=O)c1ccc(-c2coc3ccc(-c4nnc(C)o4)cc23)cc1 (stereo not shown) | 85
COc1cc2ncn(-c3cc(OCc4ccncc4Br)c(C(N)=O)s3)c2cc1OC [GW854278] | 330

system: PLK1

Structure (SMILES) | Kd [nM]
COc1cc2ncn(-c3cc(OCc4ccc(S(C)(=O)=O)cc4)c(C(N)=O)s3)c2cc1OC [GW869979] | 14
COc1cc2ncn(-c3cc(OCc4ccncc4)c(C(N)=O)s3)c2cc1OC [GSK336313] | 110
COc1cc2ncn(-c3cc(OCc4ccncc4Br)c(C(N)=O)s3)c2cc1OC [GW854278] | 1.1
Cc1ccccc1COc1cc(-n2cnc3cc(Cl)ccc32)sc1C(N)=O [GW813349] | 19

system: PLK2

Structure (SMILES) | Kd [nM]
COc1cc2ncn(-c3cc(OCc4ccc(S(C)(=O)=O)cc4)c(C(N)=O)s3)c2cc1OC [GW869979] | 5.9
COc1cc2ncn(-c3cc(OCCCc4ccccc4)c(C(N)=O)s3)c2cc1OC [GSK205189] | 34
COc1cc2ncn(-c3cc(OCc4ccncc4)c(C(N)=O)s3)c2cc1OC [GSK336313] | 41
COc1cc2ncn(-c3cc(OCc4ccncc4Br)c(C(N)=O)s3)c2cc1OC [GW854278] | 1.4
Cc1ccccc1COc1cc(-n2cnc3cc(Cl)ccc32)sc1C(N)=O [GW813349] | 68

system: PLK3

Structure (SMILES) | Kd [nM]
COc1cc2ncn(-c3cc(OCc4ccc(S(C)(=O)=O)cc4)c(C(N)=O)s3)c2cc1OC [GW869979] | 100
COc1cc2ncn(-c3cc(OCCCc4ccccc4)c(C(N)=O)s3)c2cc1OC [GSK205189] | 120
COc1cc2ncn(-c3cc(OCc4ccncc4Br)c(C(N)=O)s3)c2cc1OC [GW854278] | 9.4
Cc1ccccc1COc1cc(-n2cnc3cc(Cl)ccc32)sc1C(N)=O [GW813349] | 99
